According to PubChem BioAssay (EPA / NIEHS):
Records with an inconclusive call do not appear. A structure can be active in one record and inactive in another. Activity calls are given as the source filed them. The calls were made as follows, unless noted: active = hit-call score of the fitted dose curve at least 0.9, where 1 is the maximum; inconclusive = response in the unintended direction; inactive = score below 0.9.

Tests used:
[1] = TOX21_p53_BLA_p2_viability: Viability Assessment in the Tox21 HCT-116 p53 Agonism Beta-lactamase Assay, Phase 2 (AID 2283591);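 also: compound exposure lasted 16 h at 37 °C; actives lower the ATP signal meaning cytotoxicity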
Outline: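 HCT-116 p53-bla cells (4000/well) rested 5 h at 37C, then received compounds in DMSO (217-fold dilution) for 16 h at 37C, 5% CO2. After the CCF4 read, CellTiter-Glo was added; ATP luminescence was read after 30 min at room temperature.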

[2] = TOX21_p53_BLA_p3_viability: Viability Assessment in the Tox21 HCT-116 p53 Agonism Beta-lactamase Assay, Phase 3 (AID 2283593);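 also: cells exposed to compound for 16 h before reading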
Outline: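 HCT-116 cells (4000/well) rested 5 h at 37C, then got DMSO compounds by pin tool (217-fold dilution) for 16 h at 37C, 5% CO2. After the bla read, CellTiter-Glo was added and luminescence read at 30 min, room temperature.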

[3] = biological target: Cellular tumor antigen p53 (Homo sapiens) (UniProt P04637); experiment: TOX21_p53_BLA_p3_ratio: Tox21 HCT-116 p53 Agonism Beta-lactamase Assay, Ratio, Phase 3 (AID 2283596)
Sequence of Cellular tumor antigen p53 (Homo sapiens) (P04637 whole entry, looked up): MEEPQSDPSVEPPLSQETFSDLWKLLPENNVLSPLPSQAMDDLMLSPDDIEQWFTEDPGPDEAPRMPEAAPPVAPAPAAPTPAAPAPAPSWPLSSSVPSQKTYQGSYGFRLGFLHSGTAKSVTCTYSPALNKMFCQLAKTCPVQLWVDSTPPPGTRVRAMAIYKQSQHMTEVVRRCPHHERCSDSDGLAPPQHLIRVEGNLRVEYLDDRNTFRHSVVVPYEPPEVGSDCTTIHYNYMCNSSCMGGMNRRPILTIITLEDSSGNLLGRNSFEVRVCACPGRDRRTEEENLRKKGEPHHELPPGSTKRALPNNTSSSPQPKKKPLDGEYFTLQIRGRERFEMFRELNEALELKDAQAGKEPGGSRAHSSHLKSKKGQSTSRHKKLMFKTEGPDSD
Outline: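 HCT116 p53-bla cells (4000/well) given compound in DMSO (217-fold dilution) after 5 h, incubated 16 h at 37C. CCF4-AM substrate 2 h at room temperature; 460/530 nm emission ratio, gain fitted against DMSO.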

[4] = biological target: Cellular tumor antigen p53 (Homo sapiens) (UniProt P04637); experiment: TOX21_p53_BLA_p5_ratio: Tox21 HCT-116 p53 Agonism Beta-lactamase Assay, Ratio, Phase 5 (AID 2283599)
Outline: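 HCT-116 cells carrying a p53-inducible beta-lactamase reporter were seeded at 4000 cells/well and dosed after 5 h with compound in DMSO (217-fold dilution). After 16 h at 37C, CCF4-AM substrate was added for 2 h, and the 460/530 nm emission ratio was scored as gain-of-signal versus DMSO.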

[5] = TOX21_p53_BLA_p5_viability: Viability Assessment in the Tox21 HCT-116 p53 Agonism Beta-lactamase Assay, Phase 5 (AID 2283600)
Outline: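 Seeded cells (4000/well) settle 5 h before compound addition. Plates then incubate 16 h at 37C, receive FRET substrate for 2 h, and finally CellTiter-Glo, with luminescence measured after a 30 min room-temperature incubation.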

[6] = biological target: Cellular tumor antigen p53 (Homo sapiens) (UniProt P04637); experiment: TOX21_p53_BLA_p4_ratio: Tox21 HCT-116 p53 Agonism Beta-lactamase Assay, Ratio, Phase 4 (AID 2283601)
Outline: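 HCT116 cells carrying an inducible beta-lactamase reporter were plated at 4000 cells/well, rested 5 h, then exposed to compounds in DMSO (217-fold dilution) for 16 h at 37C. CCF4-AM substrate was loaded 2 h at room temperature; 460/530 nm emission ratio scored gain-of-signal versus DMSO.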

[7] = TOX21_p53_BLA_p4_viability: Viability Assessment in the Tox21 HCT-116 p53 Agonism Beta-lactamase Assay, Phase 4 (AID 2283597);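 also: hits lower the luminescence signal meaning cytotoxicity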
Outline: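 Luminescent ATP readout (CellTiter-Glo, 30 min, room temperature) in the same wells as the p53 bla ratio. HCT116 cells were treated for 16 h at 37C with DMSO-dissolved compounds.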

PGR (gene 5241) [8] = biological target: PGR (gene 5241) (UniProt P06401); experiment: TOX21_PR_BLA_Followup_Antagonist_ratio: Tox21 HEK293 Progesterone Receptor (PR) Antagonism Beta-lactamase Follow-Up Assay, Ratio (AID 2283934)
Sequence of PGR (gene 5241) (P06401 whole entry, looked up): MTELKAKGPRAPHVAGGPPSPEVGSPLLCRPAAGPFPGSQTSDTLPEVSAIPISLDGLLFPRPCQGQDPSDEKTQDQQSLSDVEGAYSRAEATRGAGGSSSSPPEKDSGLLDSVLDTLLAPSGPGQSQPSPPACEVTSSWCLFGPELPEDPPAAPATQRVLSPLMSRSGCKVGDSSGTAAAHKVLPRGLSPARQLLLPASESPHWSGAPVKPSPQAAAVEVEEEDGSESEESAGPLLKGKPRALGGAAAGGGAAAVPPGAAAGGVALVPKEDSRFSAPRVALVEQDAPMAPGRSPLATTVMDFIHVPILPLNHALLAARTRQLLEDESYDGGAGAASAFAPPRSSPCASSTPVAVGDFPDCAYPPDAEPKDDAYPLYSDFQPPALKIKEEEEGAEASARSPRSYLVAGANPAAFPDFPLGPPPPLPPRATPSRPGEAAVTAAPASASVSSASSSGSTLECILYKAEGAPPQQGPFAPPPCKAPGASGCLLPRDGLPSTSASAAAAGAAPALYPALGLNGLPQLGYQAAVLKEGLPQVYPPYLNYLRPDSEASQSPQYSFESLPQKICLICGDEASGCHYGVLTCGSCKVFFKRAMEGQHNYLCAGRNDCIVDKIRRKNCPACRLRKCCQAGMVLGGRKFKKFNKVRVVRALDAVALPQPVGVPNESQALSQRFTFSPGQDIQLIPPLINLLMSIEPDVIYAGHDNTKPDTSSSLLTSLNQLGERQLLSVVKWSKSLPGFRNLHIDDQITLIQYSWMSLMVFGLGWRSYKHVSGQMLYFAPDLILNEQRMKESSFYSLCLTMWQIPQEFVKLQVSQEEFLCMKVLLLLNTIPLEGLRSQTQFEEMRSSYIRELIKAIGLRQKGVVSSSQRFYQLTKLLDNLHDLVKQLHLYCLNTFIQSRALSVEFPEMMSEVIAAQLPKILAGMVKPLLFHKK
Outline: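 PR-UAS-bla HEK293T cells in medium with 2% charcoal-stripped FBS were treated with compounds plus 1 nM (final) promegestone (R5020) for 16 hr at 37C. LiveBLAzer B/G FRET substrate was then added for 2 h at room temperature; signal is cleaved/uncleaved substrate ratio versus DMSO.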

[9] = TOX21_PR_BLA_Followup_Agonist_viability: Viability Assessment in the Tox21 HEK293 Progesterone Receptor (PR) Agonism Beta-lactamase Follow-Up Assay (AID 2283935);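 also: signal loss means lower viability so actives are cytotoxic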
Outline: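 PR-UAS-bla HEK293T cells in 2% charcoal-stripped FBS medium, compound added after 6 hr plating, 16 hr at 37C/5% CO2. After bla FRET read, CellTiter-Glo added; luminescence read after 30 min at room temperature; signal loss marks cytotoxicity.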

[10] = TOX21_PR_BLA_Followup_Antagonist_viability: Viability Assessment in the Tox21 HEK293 Progesterone Receptor (PR) Antagonism Beta-lactamase Follow-Up Assay (AID 2283936);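 also: hits lower the luminescence signal meaning cytotoxicity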
Outline: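 PR-UAS-bla HEK293T cells (3,000/well, 2% charcoal-stripped FBS) given compound plus R5020 agonist, 16 h at 37C. CellTiter-Glo added after bla read, 30 min at room temperature; luminescence loss indicates cytotoxicity.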

PGR (gene 5241) [11] = biological target: PGR (gene 5241) (UniProt P06401); experiment: TOX21_PR_LUC_Followup_Antagonist: Tox21 HEK293 Progesterone Receptor (PR) Antagonism Luciferase Follow-Up Assay (AID 2283938);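 also: curve fitted upward as signal gain over DMSO baseline despite antagonist label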
Outline: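 Luciferase reporter in HEK293-PR-A-luc cells: 16 h compound treatment at 37C, ONE-Glo luminescence detection, DMSO as negative control and baseline.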

[12] = CCTE_Harrill_HTTr_Viability_MCF7: CCTE's 6-hour Cell Viability Assessment for the High-Throughput Transcriptomics (HTTr) Platform, in MCF-7 cells cultured in DMEM + 10% fetal bovine serum, Harrill Lab (AID 2284010; active = hit-call score of the fitted dose curve at least 0.9, where 1 is the maximum; inactive = score below 0.9)
Outline: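 Membrane integrity was scored by high-content imaging of propidium iodide dye exclusion after a 6 h exposure across an eight-point dilution series. Data were fitted bidirectionally relative to DMSO as negative control and baseline.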

[13] = CCTE_Harrill_HTTr_Apoptosis_MCF7: CCTE's 6-hour Apoptosis Assessment for the High-Throughput Transcriptomics (HTTr) Platform, in MCF-7 cells cultured in DMEM + 10% fetal bovine serum, Harrill Lab (AID 2284011; active = hit-call score of the fitted dose curve at least 0.9, where 1 is the maximum; inactive = score below 0.9)
Outline: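 Apoptosis in MCF-7 cells grown in DMEM with 10% fetal bovine serum was scored after a six hour exposure by high content imaging of caspase-3/7 activation (CellEvent Caspase 3/7 Green), with DMSO serving as negative control and baseline.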

[14] = CCTE_Harrill_HTTr_CellCount_MCF7: CCTE's Cell Proliferation Assessment for the High-Throughput Transcriptomics (HTTr) Platform, Harrill Lab (AID 2284012);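 also: cells exposed to compound for six hours; intended direction is loss of nuclei count meaning fewer cells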
Outline: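 MCF-7 cells were exposed for 6 h to an eight-point dilution series; Hoechst-labeled nuclei were counted by high content imaging. Curves were fitted bidirectionally against DMSO as negative control and baseline, with signal loss indicating reduced cell count.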

[15] = TAMU_PeakParms_SingleDonor1434_Chronotropy: Texas A&M University (TAMU) 1.5-hr Human Induced Pluripotent Stem Cell (iPSC)-derived Cardiomyocytes Calcium (Ca+2) Flux Assay for Cardiotoxicity: Chronotropy (changes in peak frequency) (AID 2284217; active = hit-call score of the fitted dose curve at least 0.9, where 1 is the maximum; inactive = score below 0.9); details: actives raise or lower the signal
Outline: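 Using fluorescent Ca2+ flux, average beats per second are measured in human iPSC-derived cardiomyocytes treated 90 min (0.5% DMSO vehicle, 0.2–100 uM). Non-beating data points are removed; activity is modeled in both directions relative to DMSO controls.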

[16] = TAMU_HCS_1.5hr_SingleDonor1434_Cytotoxicity: Cytotoxicity Assessment using High-content Screening (HCS) Fluorescent Imaging for the Texas A&M University (TAMU) 1.5-hr Human Induced Pluripotent Stem Cell (iPSC)-derived Cardiotoxicity Assay (AID 2284234)
Outline: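 Human iPSC-derived cardiomyocytes dosed at 0.2, 1, 10, 100 uM final (0.5% DMSO) for 90 min at 37 C. Hoechst 33342-stained nuclei counted by 10x high-content imaging; POD is EC10, a 10% drop in total cell count versus DMSO.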

[17] = TAMU_PeakParms_SingleDonor1434_QT: Texas A&M University (TAMU) 1.5-hr Human Induced Pluripotent Stem Cell (iPSC)-derived Cardiomyocytes Calcium (Ca+2) Flux Assay for Cardiotoxicity: QT (decay-rise ratio) (AID 2284235)
Outline: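 iPSC-derived cardiomyocytes (single donor 1434) dosed at 0.2, 1, 10, 100 uM final in 0.5% DMSO, 90 min at 37C. Ca2+ flux fluorescence decay/rise ratio; EC05 (5% increase versus DMSO) as POD, excluding beat-arrest and severe-notch data.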

[18] = TAMU_PeakParms_SingleDonor1434_Asystole: Texas A&M University (TAMU) 1.5-hr Human Induced Pluripotent Stem Cell (iPSC)-derived Cardiomyocytes Calcium (Ca+2) Flux Assay for Cardiotoxicity: Asystole (quiescence of beating) (AID 2284328)
Outline: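 Human iPSC-derived cardiomyocytes (donor 1434) were exposed to 0.2, 1, 10 and 100 uM compound in 0.5% DMSO for 90 min at 37C. Ca2+-dye fluorescence gave average peak frequency; POD is EC95, a 95% beat-rate drop versus DMSO.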

Measured: AC50

CCOC(=O)Cn1c(=O)sc2cccc(Cl)c21
inactive: [1] | [2] | [3] | [4] | [5] | [6]

CCCCCCCCC(=O)Cl
inactive: [1] | [2] | [3] | [4] | [5]

CNc1cc(OC)c(C(=O)N[C@H]2CCN(Cc3ccccc3)[C@H]2C)cc1Cl
inactive: [1] | [2] | [3] | [4] | [5]

C[C@@H]1C[C@H]2[C@@H]3CCC4=CC(=O)C=C[C@]4(C)[C@@]3(F)[C@@H](O)C[C@]2(C)[C@H]1C(=O)CO
inactive: [1] | [2] | [3] | [4]

Cc1cccc(Oc2ccccc2)c1
inactive: [1] | [2] | [3] | [7] | [6]

C/C=C1\NC(=O)[C@H]2CSSCC/C=C/[C@H](CC(=O)N[C@H](C(C)C)C(=O)N2)OC(=O)C(C(C)C)NC1=O (some centres not stated)
active: [1] 1.46 µM | [2] 1.87 µM | [3] 4.57 µM | [7] 0.735 µM | [5] 2.56 µM | [6] 7.21 µM

COc1cc2c(N3CCN(C(=O)Nc4ccc(OC(C)C)cc4)CC3)ncnc2cc1OCCCN1CCCCC1
active: [3] 36.9 µM | [6] 25.2 µM
inactive: [1] | [2] | [7] | [5]

Brc1c(NC2=NCCN2)ccc2nccnc12
inactive: [1] | [2] | [3] | [4] | [5] | [6]

CCCCC(=O)OCC(=O)[C@H]1[C@H](C)C[C@H]2[C@@H]3C[C@H](F)C4=CC(=O)C=C[C@]4(C)[C@@]3(F)[C@@H](O)C[C@@]21C
inactive: [1] | [2] | [3] | [7] | [5]

CCCCOc1cc(C(=O)NCCN(CC)CC)c2ccccc2n1
inactive: [1] | [2] | [3] | [7] | [6]

COc1ccc(CCN(C)CCCC(C#N)(c2cc(OC)c(OC)c(OC)c2)C(C)C)cc1OC (configuration not stated)
inactive: [1] | [2] | [3] | [7] | [5] | [6]

CCC(=O)OCC(=O)[C@@]1(OC(=O)CC)[C@H](C)C[C@H]2[C@@H]3CCC4=CC(=O)C=C[C@]4(C)[C@@]3(F)[C@@H](O)C[C@@]21C
inactive: [1] | [2] | [3] | [7] | [5]

CCCn1cnc2c1c(=O)n(CCCCC(C)=O)c(=O)n2C
inactive: [1] | [2] | [3] | [4] | [5]

O=P(O)(O)CP(=O)(O)O
inactive: [1] | [2] | [3] | [7] | [5] | [6]

CC(=O)OCC(=O)[C@@]1(OC(C)=O)[C@@H](C)C[C@H]2[C@@H]3C[C@H](F)C4=CC(=O)C=C[C@]4(C)[C@@]3(F)[C@@H](O)C[C@@]21C
inactive: [1] | [2] | [3] | [7] | [5] | PGR (gene 5241) [8] | [9] | [10] | PGR (gene 5241) [11]

CC(=O)c1ccc2c(c1)N(CCCN1CCN(CCO)CC1)c1ccccc1S2
active: [7] 31.6 µM
inactive: [1] | [2] | [3] | [5]

CN1CCN(C2Cc3ccccc3Sc3ccc(Cl)cc32)CC1 (configuration not stated)
active: [1] 34.4 µM | [2] 34.5 µM | [7] 34.3 µM
inactive: [3] | [5] | [6]

C[C@H]1C[C@H]2[C@@H]3CCC4=CC(=O)C=C[C@]4(C)[C@@]3(F)[C@@H](O)C[C@]2(C)[C@@]1(O)C(=O)CCl
inactive: [1] | [2] | [7]

OCCOCC#CCOCCO
inactive: [1] | [2] | [3] | [5] | [6]

COc1ccc(CCN(C)CCCC(C#N)(c2ccc(OC)c(OC)c2)C(C)C)cc1OC (configuration not stated)
inactive: [1] | [2] | [7] | [5] | [12] | [13] | [14] | [15] | [16] | [17] | [18]
active: [7] 39.2 µM

Cc1cccc2nccnc12
inactive: [1] | [2] | [3] | [4] | [6]

NC[C@H]1O[C@H](O[C@H]2[C@H](O)[C@@H](O[C@H]3O[C@H](CO)[C@@H](O)[C@H](N)[C@H]3O)[C@H](N)C[C@@H]2N)[C@H](N)C[C@@H]1O
inactive: [1] | [2] | [3] | [4] | [6]

Nc1nc2c(c(=O)[nH]1)N(C=O)C(CNc1ccc(C(=O)N[C@@H](CCC(=O)O)C(=O)O)cc1)CN2 (some centres not stated)
inactive: [1] | [2] | [3] | [4] | [6]

CC(C(O)c1ccc(O)cc1)N1CCC(Cc2ccccc2)CC1 (configuration not stated)
inactive: [1] | [2] | [7] | [4]

C=CCN1CCCC1CNC(=O)c1cc(S(N)(=O)=O)cc(OC)c1OC (configuration not stated)
inactive: [1] | [2] | [3] | [4] | [6]

COc1cc(OC)cc(OC)c1
inactive: [1] | [2] | [3] | [4] | [5] | [6]

COc1ccc([C@@H]2Sc3ccccc3N(CCN(C)C)C(=O)[C@@H]2OC(C)=O)cc1
inactive: [1] | [5] | [6] | [12] | [13]
active: [2] 38.8 µM | [3] 43.6 µM
